Test results from PubChem BioAssay AID1159580 (chemical genetic matrix, 2015).
Screen size: about 5,500 compounds; about 2,000 (36%) were called active. Roughly 18% stayed inconclusive and do not appear here. Rule as the data show it: active = normalized growth mostly below about 0.91 (no sharp cut-off); inconclusive = no clear call, values can overlap the other calls; inactive = mostly above about 0.92. This is one part of the list.

Experiment: chemical genetic growth profiling, strain panel (AID 1159580);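 also: tested at 20 µM; growth read once vehicle control cultures reached saturation at 30 °C; 1 = growth at the plate median or of vehicle wells; lower values mean less growth of the strain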
Settings: growth OD

Measured: normalized growth

CC(C)(C)NCC(O)c1cc(Cl)c(N)c(Cl)c1 (centres undefined)
inactive: S. cerevisiae deletion strains, locus YJR043C, strain POL32, hits give low values 1.01 | S. cerevisiae deletion strains, locus YJR075W, strain HOC1, hits give low values 1.01 | S. cerevisiae deletion strains, locus YKL009W, strain mrt4, hits give low values 1 | S. cerevisiae deletion strains, locus YKL068W, hits give low values 1 | S. cerevisiae deletion strains, locus YKL085W, strain MDH1 (second series), hits give low values 1.01 | S. cerevisiae deletion strains, locus YKL085W, strain MDH1, hits give low values 1.01 | S. cerevisiae deletion strains, locus YKL160W, strain elf1, hits give low values 0.998 | S. cerevisiae deletion strains, locus YKL190W, strain CNB1, hits give low values 1 | S. cerevisiae deletion strains, locus YKR001C, strain vps1, hits give low values 1.01 | S. cerevisiae deletion strains, locus YKR026C, strain gcn3, hits give low values 0.999 | S. cerevisiae deletion strains, locus YKR091W, strain srl3, hits give low values 1 | S. cerevisiae deletion strains, locus YLL001W, strain dnm1, hits give low values 0.983 | S. cerevisiae deletion strains, locus YLL026W, hits give low values 0.992 | S. cerevisiae deletion strains, locus YLL041C, strain sdh2, hits give low values 1 | S. cerevisiae deletion strains, locus YLR027C, strain aat2, hits give low values 0.999 | S. cerevisiae deletion strains, locus YLR039C, strain RIC1, hits give low values 1.02 | S. cerevisiae deletion strains, locus YLR058C, strain SHM2, hits give low values 1.02 | S. cerevisiae deletion strains, locus YLR102C, strain apc9, hits give low values 0.992 | S. cerevisiae deletion strains, locus YLR221C, strain rsa3, hits give low values 1 | S. cerevisiae deletion strains, locus YLR258W, strain gsy2, hits give low values 0.993 | S. cerevisiae deletion strains, locus YLR262C, strain YPT6 (second series), hits give low values 0.999 | S. cerevisiae deletion strains, locus YLR262C, strain YPT6, hits give low values 1.05 | S. cerevisiae deletion strains, locus YLR268W, strain sec22, hits give low values 0.977 | S. cerevisiae deletion strains, locus YLR320W, strain mms22, hits give low values 0.996 | S. cerevisiae deletion strains, locus YLR330W, strain CHS5, hits give low values 1.01 | S. cerevisiae deletion strains, locus YLR342W, strain FKS1 (second series), hits give low values 1.02 | S. cerevisiae deletion strains, locus YLR342W, strain FKS1, hits give low values 1 | S. cerevisiae deletion strains, locus YLR357W, strain rsc2, hits give low values 1 | S. cerevisiae deletion strains, locus YLR370C, strain arc18, hits give low values 1 | S. cerevisiae deletion strains, locus YLR371W, strain rom2, hits give low values 0.991 | S. cerevisiae deletion strains, locus YLR384C, strain iki3, hits give low values 1 | S. cerevisiae deletion strains, locus YLR418C, strain cdc73, hits give low values 0.976 | S. cerevisiae deletion strains, locus YML016C, strain PPZ1, hits give low values 1.01 | S. cerevisiae deletion strains, locus YML032C, strain rad52, hits give low values 0.992 | S. cerevisiae deletion strains, locus YML120C, strain ndi1, hits give low values 1.01 | S. cerevisiae deletion strains, locus YML124C, strain tub3, hits give low values 0.999 | S. cerevisiae deletion strains, locus YMR058W, strain fet3, hits give low values 0.998 | S. cerevisiae deletion strains, locus YMR078C, strain ctf18, hits give low values 1 | S. cerevisiae deletion strains, locus YMR125W, strain sto1, hits give low values 0.99 | S. cerevisiae deletion strains, locus YMR129W, hits give low values 1.01 | S. cerevisiae deletion strains, locus YMR205C, strain PFK2, hits give low values 0.982 | S. cerevisiae deletion strains, locus YMR223W, strain ubp8, hits give low values 1 | S. cerevisiae deletion strains, locus YMR231W, strain pep5, hits give low values 1 | S. cerevisiae deletion strains, locus YMR263W, strain SAP30, hits give low values 1.01 | S. cerevisiae deletion strains, locus YMR307W, strain GAS1, hits give low values 0.995 | S. cerevisiae deletion strains, locus YNL067W, strain RPL9B, hits give low values 1.01 | S. cerevisiae deletion strains, locus YNL071W, strain lat1, hits give low values 1 | S. cerevisiae deletion strains, locus YNL128W, strain TEP1, hits give low values 1.02 | S. cerevisiae deletion strains, locus YNL153C, strain GIM3, hits give low values 1 | S. cerevisiae deletion strains, locus YNL209W, strain ssb2, hits give low values 1.01 | S. cerevisiae deletion strains, locus YNL233W, strain BNI4, hits give low values 1.01 | S. cerevisiae deletion strains, locus YNL248C, strain rpa49, hits give low values 1 | S. cerevisiae deletion strains, locus YNL250W, strain rad50, hits give low values 0.989 | S. cerevisiae deletion strains, locus YNL271C, strain bni1, hits give low values 0.99 | S. cerevisiae deletion strains, locus YNL298W, strain CLA4, hits give low values 0.992 | S. cerevisiae deletion strains, locus YNL307C, strain MCK1, hits give low values 0.996 | S. cerevisiae deletion strains, locus YNL322C, strain KRE1 (second series), hits give low values 0.997 | S. cerevisiae deletion strains, locus YNL322C, strain KRE1, hits give low values 1.01 | S. cerevisiae deletion strains, locus YNR049C, strain mso1, hits give low values 0.997 | S. cerevisiae deletion strains, locus YNR052C, strain pop2, hits give low values 1 | S. cerevisiae deletion strains, locus YOL006C, strain TOP1, hits give low values 1.05 | S. cerevisiae deletion strains, locus YOL012C, strain htz1 1.23 | S. cerevisiae deletion strains, locus YOL147C, strain pex11, hits give low values 1 | S. cerevisiae deletion strains, locus YOR001W, strain rrp6, hits give low values 0.99 | S. cerevisiae deletion strains, locus YOR061W, strain CKA2, hits give low values 1.01 | S. cerevisiae deletion strains, locus YOR069W, strain VPS5, hits give low values 1.01 | S. cerevisiae deletion strains, locus YOR070C, strain gyp1, hits give low values 0.994 | S. cerevisiae deletion strains, locus YOR080W, strain dia2, hits give low values 0.998 | S. cerevisiae deletion strains, locus YOR083W, strain WHI5, hits give low values 1 | S. cerevisiae deletion strains, locus YOR106W, strain vam3, hits give low values 0.996 | S. cerevisiae deletion strains, locus YOR136W, strain idh2, hits give low values 0.991 | S. cerevisiae deletion strains, locus YOR144C, strain elg1, hits give low values 0.999 | S. cerevisiae deletion strains, locus YOR184W, strain ser1, hits give low values 1 | S. cerevisiae deletion strains, locus YOR265W, strain rbl2, hits give low values 1 | S. cerevisiae deletion strains, locus YOR270C, strain vph1, hits give low values 0.958 | S. cerevisiae deletion strains, locus YOR290C, strain snf2, hits give low values 0.971 | S. cerevisiae deletion strains, locus YOR316C, strain cot1, hits give low values 1 | S. cerevisiae deletion strains, locus YPL051W, strain arl3, hits give low values 0.995 | S. cerevisiae deletion strains, locus YPL055C, strain LGE1, hits give low values 0.993 | S. cerevisiae deletion strains, locus YPL078C, strain atp4, hits give low values 0.991 | S. cerevisiae deletion strains, locus YPL106C, strain sse1, hits give low values 0.985 | S. cerevisiae deletion strains, locus YPL240C, strain hsp82, hits give low values 1.01 | S. cerevisiae deletion strains, locus YPL241C, strain CIN2, hits give low values 1 | S. cerevisiae deletion strains, locus YPR119W, strain clb2, hits give low values 0.999 | S. cerevisiae deletion strains, locus YPR141C, strain kar3, hits give low values 0.996 | S. cerevisiae deletion strains, locus YPR163C, strain tif3, hits give low values 0.999 | S. cerevisiae deletion strains, locus YPR167C, strain met16, hits give low values 0.994 | S. cerevisiae deletion strains, strain wtn01, hits give low values 0.971 | S. cerevisiae strains, strain wild type, hits give low values 1
